SW480 rereplic: DNA re-replication induction in SW480 cells; SW480 DNA re-replication, Hoechst DNA content imaging, 48 h; Potency, µM (doses to about 46.1 µM), actives largely listed as activators; 1.8% of 340,000 active; note: nearly all actives have a fitted effect of over 55% in size
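Image-based read-out: total Hoechst fluorescence of nuclei (405 nm excitation, 500-530 nm emission), with hits raising the fraction of high-intensity nuclei. SW480 colon cells incubated 48 hr with compounds at 37 C.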
PINK1 modulator: modulators of PINK1 expression. PINK1 immunofluorescence, high-content cytometry, 24 h. 0.2% of 410,000 active. Potency, µM (doses to about 76.6 µM), hits mostly activators; active = well fitted activation curve with a large enough effect; inconclusive = small, poorly fitted or top-dose-only effect; cell line not stated here; note: nearly all actives have a fitted effect of over 65% in size
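Compound titrations (5 concentrations, 24 h) on a stable cell line; DMSO and CCCP controls. Endpoint: fixed-cell PINK1 immunofluorescence with mitochondrial, cell and nuclear markers, scanned by microplate cytometer.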
TSG101-PTAP inh: blocks PTAP/TSG101 interaction to inhibit HIV-1 budding; Q99816; Fluorescence polarization, FITC-PTAP peptide / Tsg101 binding; Potency, µM (highest dose often 115 µM), most hits filed as inhibitors; 340,000 tested, under 10 active; AID 493005; active = well fitted inhibition curve with a large enough effect in the main read-out, with a control signal flat, not every such curve was filed as active; inconclusive = small, poorly fitted or top-dose-only effect, or effect the other way, or a change in a side signal; inactive = no such curve, though single readings can be large or run the other way
Target sequence (Q99816 whole entry, looked up): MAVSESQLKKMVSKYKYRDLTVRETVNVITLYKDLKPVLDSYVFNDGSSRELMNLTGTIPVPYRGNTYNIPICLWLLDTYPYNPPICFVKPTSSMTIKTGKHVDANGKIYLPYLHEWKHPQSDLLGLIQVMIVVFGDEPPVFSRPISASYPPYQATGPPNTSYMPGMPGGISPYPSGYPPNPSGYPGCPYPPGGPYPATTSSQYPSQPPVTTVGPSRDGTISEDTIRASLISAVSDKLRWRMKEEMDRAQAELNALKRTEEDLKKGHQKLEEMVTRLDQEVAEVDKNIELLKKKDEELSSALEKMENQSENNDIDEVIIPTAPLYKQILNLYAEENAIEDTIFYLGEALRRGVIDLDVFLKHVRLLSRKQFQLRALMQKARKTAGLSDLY
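Fluorescence anisotropy tracks displacement of a FITC-tagged PTAP peptide (50 nM) from the Tsg101 binding domain (10 uM), following a 20 min room-temperature incubation at pH 7.5.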
KB-V1 MDR tox: kills drug-selected multidrug resistant KB-V1 cells | 3.4% of 400,000 active | KB-V1 MDR cells viability, CellTiter-Glo, 72 h | Potency, µM (top dose mostly 46.1 µM), actives largely listed as cytotoxic; note: nearly all actives have a fitted effect of over 60% in size
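KB-V1 MDR subline cells in DMEM (phenol-red free, 10% FBS) exposed to compounds in qHTS concentration series for 72 h at 37 degrees C. Viability read by CellTiter-Glo luminescence; concentration-effect curves fitted after normalization and correction.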
MCF10A rereplic: DNA re-replication induction in MCF 10a cells; MCF 10A DNA re-replication, Hoechst nuclear intensity, 48 h; Potency, µM (doses to about 46.1 µM), usual class: activators; 2.9% of 350,000 active; note: nearly all actives have a fitted effect of over 50% in size
KB-3-1 cytotox: KB-3-1 parental cell cytotoxicity; KB-3-1 viability, CellTiter-Glo ATP luminescence, 72 h; Potency, µM (series often up to 46.1 µM), most hits filed as cytotoxic; 1.4% of 400,000 active; note: nearly all actives have a fitted effect of over 60% in size
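KB-3-1 cells, DMEM (no phenol red) + 10% FBS; compound by pin transfer, 72 h, 37 °C. Readout: CellTiter-Glo luminescence after 10 min. Data normalized, curve-fitted.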
Each line names hits and unclear results; the compound was inactive in the other large screens. A selection: hits, their analogues and other compounds. The true share with any hit is near 6.8%. Unless noted, calls come from the whole dose curve; as a rule, active = well fitted curve in the direction sought with a large enough effect; inconclusive = small, poorly fitted or top-dose-only effect, or another doubt; inactive = no such curve, though single readings can be large; an effect the other way counts as inactive or inconclusive.

O=S(=O)(c1ccc2c(c1)OCCO2)N1CCC(c2nc3ccccc3[nH]2)CC1	KB-V1 MDR tox 14.6µM, KB-3-1 cytotox inconclusive
CC(=O)N1CCCc2cc(S(=O)(=O)N3CCC(C(=O)Nc4ccc(C)cc4Cl)CC3)ccc21	none (no result: SW480 rereplic, TSG101-PTAP inh, MCF10A rereplic)
COc1ccc(NC(=O)N2CCC3(CC2)CCN(C(=O)c2cccn2C)CC3)cc1	none (no result: SW480 rereplic, TSG101-PTAP inh, KB-V1 MDR tox, MCF10A rereplic, KB-3-1 cytotox)
CC(C)(C)NC(=O)NCC1CCCC1NC(=O)NC(C)(C)C (centres undefined)	KB-V1 MDR tox 26µM
COc1cccc(C2C=C(c3ccc(OC)cc3OC)Nc3nnnn32)c1 (centres undefined)	SW480 rereplic inconclusive, KB-V1 MDR tox 23.1µM, MCF10A rereplic inconclusive, KB-3-1 cytotox inconclusive
COc1cc(OC)c(OC)cc1NC(=O)CC1COc2ccccc2O1 (centres undefined)	KB-V1 MDR tox 15µM
Cc1cc(Cl)c(OCCn2ccnc2)c(Br)c1	KB-V1 MDR tox inconclusive, MCF10A rereplic 4.61µM
CCOc1ccc2c(c1)C(C)=CC(C)(C)N2S(=O)(=O)c1ccc(C)cc1	SW480 rereplic 13µM, KB-V1 MDR tox 5.8µM, KB-3-1 cytotox 2.06µM
Cc1ccc(C)c(-n2[nH]c3c4c(ccc3c2=O)C(=O)c2ccccc2C4=O)c1	KB-V1 MDR tox inconclusive, MCF10A rereplic 18µM, KB-3-1 cytotox inconclusive
O=C(N/N=C/c1c[nH]c2ccccc12)c1cc(-c2ccc3ccccc3c2)n[nH]1	SW480 rereplic 12µM, KB-V1 MDR tox inconclusive, MCF10A rereplic 2.6µM, KB-3-1 cytotox inconclusive
COc1ccccc1OCc1ccc(C(=O)N2CCN(C(=O)c3ccco3)CC2)cc1	KB-V1 MDR tox 5.2µM
O=C(NCc1ccco1)C1Cc2c(-c3cccc(F)c3)ccnc2O1 (centres undefined)	KB-V1 MDR tox 4.6µM, KB-3-1 cytotox 1.2µM (no result: SW480 rereplic, TSG101-PTAP inh, MCF10A rereplic)
O=C(/C=C/c1cccc([N+](=O)[O-])c1)N1CCN(c2ccccn2)CC1	KB-3-1 cytotox inconclusive
Cc1ccc(-c2nnc(N3CCN(C(=O)COc4cccc(C)c4)CC3)c3ccccc23)cc1	KB-V1 MDR tox inconclusive, KB-3-1 cytotox inconclusive
CCO[C@H]1[C@H](NC(=O)c2cccnc2)c2ccccc2C12CCN(C(=O)c1ccoc1)CC2	none (no result: SW480 rereplic, TSG101-PTAP inh, KB-V1 MDR tox, MCF10A rereplic, KB-3-1 cytotox)
COc1ccc(-c2c(C)nn3c(N4CCN(c5ccccc5)CC4)cc(C)nc23)cc1OC	none (no result: SW480 rereplic, TSG101-PTAP inh, MCF10A rereplic)
CCOc1ccc(/C=C2/SC(=O)NC2=S)cc1	none
COc1ccc(CNc2nc3c(c(=O)n(Cc4ccc(Cl)cc4)c(=O)n3C)n2C)cc1	SW480 rereplic inconclusive, KB-V1 MDR tox 16µM, KB-3-1 cytotox inconclusive
COC(=O)C1=C(C)NC(C)=C(C(=O)OC)C1c1ccc(-c2cccc(Cl)c2Cl)o1	KB-V1 MDR tox 16µM, MCF10A rereplic inconclusive
COCCCn1[nH]c2c3c(ccc2c1=O)C(=O)c1ccccc1C3=O	SW480 rereplic inconclusive, KB-V1 MDR tox 15µM, MCF10A rereplic inconclusive, KB-3-1 cytotox inconclusive
Nc1c(C(=O)Nc2ccccc2)sc2nc(N3CCOCC3)c3c(c12)CCCC3	none (no result: SW480 rereplic, TSG101-PTAP inh, MCF10A rereplic)
COc1cc2c(c(OC)c1)C(c1ccncc1)CC(=O)N2 (centres undefined)	KB-V1 MDR tox inconclusive
O=C(/C=C/c1c(F)c(F)c(F)c(F)c1F)Nc1cccc([S+](=O)([O-])Nc2ccccc2F)c1	none (no result: SW480 rereplic, PINK1 modulator, TSG101-PTAP inh, MCF10A rereplic)
COc1ccc(OC)c(NC(=O)c2cnn(-c3ccc(C)cc3)c2C2CCNCC2)c1	none (no result: SW480 rereplic, TSG101-PTAP inh, MCF10A rereplic)
CCOc1ccc(S(=O)(=O)N2CCN(c3ccc(C)cc3C)CC2)cc1	none
Cc1nc2c(-c3ccccc3)c(C)nn2c(C)c1CCC(=O)NCc1ccccc1Cl	none (no result: SW480 rereplic, TSG101-PTAP inh, MCF10A rereplic)
COC(=O)[C@@]12C[C@@H](CC(=O)NCCCCc3ccccc3)C(=O)N(Cc3ccc4c(c3)OCO4)C1=CCC(C)(C)C2	KB-V1 MDR tox 23µM, KB-3-1 cytotox inconclusive (no result: SW480 rereplic, PINK1 modulator, TSG101-PTAP inh, MCF10A rereplic)
Cc1c(C(=O)NCc2ccc3c(c2)OCCO3)sc(=O)n1Cc1cccc(C(F)(F)F)c1	KB-V1 MDR tox 7.31µM, KB-3-1 cytotox inconclusive (no result: SW480 rereplic, TSG101-PTAP inh, MCF10A rereplic)
COC(=O)c1c(NC(=O)Cc2coc3ccc(C(C)C)cc23)sc2c1CCC2	none (no result: SW480 rereplic, TSG101-PTAP inh, MCF10A rereplic)
O=C(O[C@H]1[C@H](Cc2ccccc2)NS(=O)(=O)[C@H]2CC3C=C[C@]12O3)c1ccc(Br)cc1	KB-V1 MDR tox inconclusive (no result: SW480 rereplic, PINK1 modulator, TSG101-PTAP inh, MCF10A rereplic)
